According to PubChem BioAssay (Tox21):
Records with an inconclusive call do not appear. A call without a number means that no potency is given here. Active and inactive are the calls of the source. Calls follow the shape of the dose curve; as a rule, active = well fitted cell-killing curve with a large enough effect in the repeat runs; inconclusive = weak or mixed curves; inactive = no such curve, though single readings can be large or run the other way.

Test: qHTS assay to identify small molecule agonists of the peroxisome proliferator-activated receptor delta (PPARd) signaling pathway - cell viability counter screen (AID 743211); also: nearly all actives have a fitted effect of over 55% in size
Settings: PPARd-bla HEK293H viability, CellTiter-Glo luminescence, 17 h; series mostly up to 62.6 µM
Source text: U.S. Tox21 Program National Center for Advancing Translational Sciences [NCATS] NIH Chemical Genomics Center [NCGC] U.S. Environmental Protection Agency [EPA] National Institutes of Environmental Health Sciences [NIEHS] National Toxicology Program [NTP] U.S. Food and Drug Administration [FDA] Tox21 Assay Overview: The peroxisome proliferator-activated receptors (PPARs) are lipid-activated transcription factors of the nuclear receptor superfamily with three distinct subtypes namely PPAR alpha, PPAR delta (PPARd) and PPAR gamma. All these subtypes heterodimerizes with Retinoid X receptor (RXR) and have different physiological functions. […] To identify the compounds that activate PPAR-delta signaling, GeneBLAzer PPAR delta UAS-bla HEK293H cell line (Invitrogen, Carlsbad, CA, USA) containing a beta-lactamase reporter gene under the control of an Upstream Activator Sequence (UAS) was used to screen the Tox21 compound library. The cytotoxicity of the Tox21 compound library against the PPARd-bla cell line was tested in parallel by measuring the cell viability using CellTiter-Glo assay (Promega, Madison, WI) in the same wells.
Tox21 Assay Protocol Summary: PPARd-bla cells were dispensed at 3000 cells/6uL/well in 1536-well black wall/clear bottom plates using a Multidrop Combi (Thermo Fisher Scientific, Waltham, MA) dispenser. After the assay plates were incubated at 37 C and 5% CO2 for 5 h, 23 nL of compounds dissolved in DMSO, positive controls or DMSO only was transferred to the assay plate by a Pintool station (Kalypsys, San Diego, CA). The assay plates were incubated at 37C for 17 h. After 1 uL of LiveBLAzerTM B/G FRET substrate was added using a Bioraptr Flying Reagent Dispenser (FRD) workstation (Beckman Coulter, Indianapolis, IN, USA), the plates were incubated at room temperature for 2 h, and fluorescence intensity was measured by an Envision plate reader (PerkinElmer, Shelton, CT). For cell viability readout that measures cytotoxicity, 3 ul/well of CellTiter-Glo reagent was added into the assay plates using a Bioraptr FRD. After 30 min incubation at room temperature, the luminescence intensity in the plates was measured using a ViewLux plate reader (PerkinElmer).
Potency is read from the fitted curve at half-maximal effect.

Row | SMILES | Potency
1 | O=C1c2ccccc2C(=O)C1c1nc2ccccc2c(Br)c1O | inactive
2 | C=CCc1ccccc1OCC(O)CNC(C)C (stereo not given) | inactive
3 | C[C@]1(Cn2ccnn2)[C@H](C(=O)O)N2C(=O)C[C@H]2S1(=O)=O | inactive
4 | Cc1cc(O)ccc1O | inactive
5 | O=c1[nH]c2ccc(Cl)cc2o1 | inactive
6 | Cc1cccc(N(C)C(=S)Oc2ccc3c(c2)CCC3)c1 | inactive
7 | CC1=C(Br)C(=O)C(Br)=C/C1=C(/c1ccccc1S(=O)(=O)O)c1cc(Br)c(O)c(Br)c1C | inactive
8 | O=C1CCCCCCCCCCOCCCCO1 | inactive
9 | O=C1c2ccccc2C(=O)N1CCc1noc(-c2ccc(CN3CCCCCC3)s2)n1 | inactive
10 | COc1ccccc1N1CCN(CC(O)COc2cccc3ccccc23)CC1 (stereo not given) | 26.6 µM (active)
11 | NNC(=O)CP(=O)(c1ccccc1)c1ccccc1 | inactive
12 | CC(C)=CCC/C(C)=C/CC/C(C)=C/C(=O)OCC(=O)[C@@]1(O)CC[C@H]2[C@@H]3CCC4=CC(=O)C=C[C@]4(C)[C@H]3[C@@H](O)C[C@@]21C | 23.7 µM (active)
13 | CN1C(=O)OC(C)(C)C1=O | inactive
14 | CCC(=O)OC | inactive
15 | C=COCC(C)C | inactive
16 | OCCOCC#CCOCCO | inactive
17 | O=c1c(O)c(-c2ccc(O)cc2)oc2cc(O)cc(O)c12 | inactive
18 | CCCCC(CC)COP(=O)(O)O (stereo not given) | inactive
19 | CC(O)c1ccccc1 (stereo not given) | inactive
20 | c1ccc2c(c1)CCc1ccccc1N2 | inactive

Row | SMILES | Potency
21 | CCOC(=O)C1=C(C)NC(C)=C(C(=O)OC)C1c1cccc(Cl)c1Cl (stereo not given) | inactive
22 | C[C@@H](O)[C@H]1C(=O)N2C(C(=O)O)=C([C@H]3CCCO3)S[C@H]12 | inactive
23 | O=C(OC(=O)c1ccccc1)c1ccccc1 | inactive
24 | CCCCCCCC/C=C\CCCCCCCCO | inactive
25 | NCCNCCO | inactive
26 | CCC(C)(C)OC | inactive
27 | CCN(CC)CCNC(=O)COc1ccc(OC)cc1 | inactive
28 | COC(=O)CCS | inactive
29 | CCOC(=O)OC(C)OC(=O)[C@@H]1N2C(=O)[C@@H](NC(=O)[C@H](N)c3ccccc3)[C@H]2SC1(C)C (stereo not given in full) | inactive
30 | c1ccc(C[n+]2cccc3ccccc32)cc1 | inactive
31 | CCCCCCC(C)(C)C(=O)O | inactive
32 | CCn1cc(C(=O)O)c(=O)c2cc(F)c(N3CCNCC3)cc21 | inactive
33 | NC1[C@H]2CN(c3nc4c(cc3F)c(=O)c(C(=O)O)cn4-c3ccc(F)cc3F)C[C@@H]12 (stereo not given in full) | inactive
34 | C=CC(=O)[O-].C=CC(=O)[O-].[Zn+2] | inactive
35 | CCCC(C(=O)OCCN(CC)CC)(c1ccccc1)c1ccccc1 | 29.8 µM (active)
36 | c1cc(N(CC2CO2)CC2CO2)ccc1Cc1ccc(N(CC2CO2)CC2CO2)cc1 (stereo not given) | inactive
37 | Cc1c(C)c2c(c(C)c1OC(=O)CCC(=O)OCCO)CC[C@@](C)(CCC[C@H](C)CCC[C@H](C)CCCC(C)C)O2 | 33.5 µM (active)
38 | CCOc1cccc(-n2cc(C(=O)N3CCN(c4cc(C(=O)O)c5ccccc5c4)CC3)nc2-c2ccc(C)cc2)c1 | 37.1 µM (active)
39 | CCC(C)COC(C)=O (stereo not given) | inactive
40 | O=C1c2ccccc2C(=O)C1c1ccc(Br)cc1 | inactive
